This note sets out measurements from PubChem BioAssay (NCI).

What all share (experiment): NCI-60 one-dose screen, 48 h (100 = growth as untreated, 0 = no growth, -100 = all killed)
Common to all, as to details: 10 µM unless noted

In experiment [1] the test system is NCI-H23 lung.
For experiment [2], the system named is NCI-H226 lung.
Experiment [3] relates to NCI-H322M lung.
Experiment [4] has as its system HOP-62 NSCLC.
Experiment [5] deals with NCI-H460 lung.
For experiment [6], the system named is NCI-H522 lung.
The subject of experiment [7] is A549/ATCC NSCLC.
For experiment [8], the system named is 786-0 renal.
The test system of experiment [9] is COLO 205 colon.
For experiment [10], the system named is HOP-92 NSCLC.

Molecules are shown by their SMILES. Compounds without any hit were thinned out: in the full panel of roughly 83,000, 20% have a hit.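 Growth was measured after 48 h exposure to one concentration of compound in 96-well plates. Values under 10 count as active.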 Values without a mark were called inactive. The source made the active and inactive calls.

On to `COC(=O)[C@]12CC[C@@H](C)[C@H](C)[C@@H]1C1=CC[C@@H]3[C@@]4(C)C(C=O)=C[C@@](C)(COS(C)(=O)=O)C4[C@H](O)C[C@@]3(C)[C@]1(C)CC2` (stereo partly specified), for which the growth was -50.1% (active) in [1]; -67.2% (active) in experiment [2]; -1.44% (active) in [3]; -63.6% (active) in [4]; -58.2% (active) in [5]; -82.6% (active) in experiment [6]. Also, the growth in experiment [7] is -67.1% (active); in [8], -91.5% (active); in experiment [9], -70.8% (active).

Regarding `COc1ccc(C2C(c3nn[nH]n3)=C(N)Oc3c2ccc2ccccc32)cc1` (stereo unspecified), the growth in [1] was 69.1%; in experiment [2], 82.4%; in experiment [3], 85.1%; in experiment [4], 70.3%; in experiment [5], 53.7%; in [10], 77.1%. For the same molecule, the growth was 23.9% in [6], 72.5% in experiment [7], 79.2% in experiment [8] and 92.5% in [9].

Consider `O=C(NC(CSSCC(NC(=O)c1ccccc1)C(=O)O)C(=O)O)c1ccccc1` (stereo unspecified), for which the growth in experiment [1] is 101%; in [2] it was 98.7%; in experiment [3], 103%; in experiment [4] it was 95.6%; in experiment [5], 107%; in experiment [6] it was 92.4%. The growth was 104% in experiment [7], 105% in [8] and 114% in experiment [9].

As for `COC(=O)[C@]12CC[C@@H](C)[C@H](C)[C@@H]1C1=CC[C@@H]3[C@@]4(C)C(C=O)=C[C@@](C)(COC(=O)/C=C/c5ccccc5)[C@@H]4[C@H](O)C[C@@]3(C)[C@]1(C)CC2`, the growth in experiment [1] is 10.4%; in [2], 10.1%; in experiment [3], 42%; in experiment [4], -5.38% (active); in experiment [5] it was -19.1% (active); in experiment [10] it was -5.49% (active). Besides, the growth is -16.3% (active) in experiment [6], 3.82% (active) in experiment [7], -5.1% (active) in experiment [8] and -37% (active) in experiment [9].

On to `COc1cc(C2CC(=O)Nc3c2c(C)nn3-c2nc3ccccc3[nH]2)c(OC)c(OC)c1OC` (stereo unspecified), for which the growth was 82.6% in experiment [1]; 89.7% in experiment [2]; 95.2% in experiment [3]; 44.3% in experiment [4]; 39% in experiment [5]; 33.3% in experiment [6]. Further, the growth was 43.2% in experiment [7], 27.6% in experiment [8] and 41.2% in [9].

On to `Cc1ccc(NCCN(C)C)c2c(=O)c3ccccc3sc12`, for which the growth in experiment [1] was 40.5%; in experiment [2], 32.3%; in experiment [3] it was 53.5%; in experiment [4], 36.2%; in experiment [5], -14.5% (active); in [10], 30.4%. Moreover, the growth in experiment [6] was 16.8%; in experiment [7] it was 7.25% (active); in experiment [8], 24.2%; in [9], -53.5% (active).

For the molecule `O=c1c2c3c(sc2n2c(-c4cc(-c5ccccc5)nn4-c4ccccc4)nnc2n1Cc1ccccc1)CCCC3`, the growth in experiment [1] is 105%; in experiment [2], 99%; in experiment [3], 112%; in experiment [4], 95%; in experiment [5] it was 106%; in experiment [10], 53.2%. Moreover, the growth in experiment [6] was 45.9%; in [7] it was 101%; in [8], 95.9%; in experiment [9] it was 86%.

`Cc1c(C(=O)OC(=NC2CCCCC2)NC2CCCCC2)sc2c1c(=O)nc1c(C#N)n[nH]n12`: the growth is 97.3% in [1]; 131% in [2]; 115% in experiment [3]; 89.5% in experiment [4]; 112% in experiment [5]; 89.2% in [6]. Besides, the growth in experiment [7] is 108%; in [8], 92%; in experiment [9] it was 120%.

`CC/C=C/C/C=C/C/C=C/C/C=C/C/C=C/C/C=C/CCC(=O)Nc1ccn([C@@H]2O[C@H](CO)[C@@H](O)C2(F)F)c(=O)n1`: the growth is 1.56% (active) in experiment [1]; 8.09% (active) in [2]; 51.9% in experiment [3]; 8.82% (active) in experiment [4]; 9.01% (active) in [5]; 39.8% in experiment [6]. The growth in experiment [7] is 17.6%; in experiment [8], 0.0768% (active); in [9], 11.8%.

Take `Cc1nc2c(c(N3CCCc4ccccc43)n1)CCC2`: the growth in experiment [1] was 25.5%; in experiment [2], 10.9%; in [3], 54.5%; in [4], 4.68% (active); in [5], 3.12% (active); in experiment [6] it was -18.6% (active). In addition, the growth in [7] is 2.98% (active); in experiment [8], 10.1%; in experiment [9], -59.5% (active).

Consider `CC(C)C(=O)Nc1n[nH]c2cc(-c3cccc(NS(=O)(=O)C4CC4)c3)ccc12`, for which the growth in experiment [1] was 53.6%; in experiment [2] it was 60%; in [3], 96.2%; in experiment [4], 66.5%; in experiment [5], 84.4%; in experiment [6], 40.8%. Also, the growth in experiment [7] is 80.3%; in experiment [8] it was 89.2%; in experiment [9], 84.7%.

`C[C@@]1(CCC#N)[C@H]2CC[C@@H]3[C@H]4[C@H](C(=O)/C=C/c5cccnc5)CC[C@]4(C#N)CC[C@@]3(C)[C@]2(C)CC[C@H]1C(=O)/C=C/c1cccnc1`: the growth in experiment [1] is 62.8%; in experiment [2], 65.5%; in [3], 97.7%; in [4], 73.2%; in [5], 75.2%; in experiment [6] it was 37.9%. Also, the growth in [7] was 71.9%; in experiment [8], 77.9%; in [9], 71.7%.

As for `O=c1c2c3c(sc2n2c(-c4cn(-c5ccccc5)nc4-c4ccc(Cl)cc4)nnc2n1Cc1ccccc1)CCCC3`, the growth in experiment [1] was 94.3%; in experiment [2], 107%; in experiment [3] it was 102%; in experiment [4] it was 94.6%; in experiment [5], 106%; in experiment [6] it was 77.5%. Also, the growth in experiment [7] is 105%; in experiment [8] it was 99.6%; in experiment [9], 111%.
